According to PubChem BioAssay:
“And” between values parts separate entries of the source, which are not always exact repeats. Equal entries are not always repeated. Inconclusive results are not listed. For part of these data: Entries with a potency or affinity are not part of this list. The source made the active and inactive calls. Unless noted, no stated cut-off is given here; in the data, active means inhibition above about 80%; inactive means the rest.

Assays:
[1] = target: ATP-dependent translocase ABCB1 (Homo sapiens) (UniProt P08183); experiment: MDR1 (ABCB1) efflux transporter inhibition, cell-based (AID 377; in the data active means fluorescence slope change above about 50%); settings: MDR1-expressing cells, fluorescent substrate accumulation slope; stronger effect = higher value; concentration not given here
[2] = antimalarial activity against Dd2 strain (AID 2302;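 active means growth inhibition above 50% at the single 2 µM test dose, taken to imply half-maximal potency below 2 µM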;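 further: 0% = DMSO untreated growth and 100% = chloroquine plus artemisinin killed control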); settings: P. falciparum Dd2 in RBCs, LDH growth readout, 72 h; at 2 µM; stronger effect = higher value
[3] = HepG2 cytotoxicity, primary screen, cytotoxicity control for P. falciparum antimalarial project, cell-based, ATP luminescence (AID 2303;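 active means inhibition above 50%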;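 further: 0% = DMSO wells and 100% = digitonin-killed cells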); settings: HepG2 viability, 24-48 h, at 10 µM, stronger effect = higher value
[4] = target: L-lactate dehydrogenase (Plasmodium falciparum (isolate CDC / Honduras)) (UniProt Q27743); experiment: PfLDH activity inhibition – cell lysate, 3D7 strain, counter-screen for P. falciparum growth inhibition project (AID 2304; call rule not given here;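 further: 0% = vehicle and 100% = reference inhibitor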); settings: P. falciparum 3D7 crude extract, LDH APAD/NBT absorbance; at 2 µM; stronger effect = higher value
[5] = inhibition of 3D7 malaria parasite growth – strain 3D7 (AID 2306; call rule not given here;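 further: 0% = DMSO wells and 100% = chloroquine plus artemisinin control wells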); settings: P. falciparum 3D7 erythrocytic growth, LDH absorbance, 72 h; at 2 µM; stronger effect = higher value
[6] = circadian clock period modulators, cell-based, LOPAC library, luminescence reporter (AID 2774; call rule not given here;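 further: values are relative to mean of DMSO wells on each plate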); settings: circadian reporter cells, at 7 µM, actives lie on both sides
[7] = hESC survival regulators, cell-based (AID 493140; call rule not given here;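 further: cells exposed to compounds for four days before counting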); settings: human embryonic stem cell survival screen; stronger effect = higher value
[8] = liver-stage malaria parasite growth inhibition, primary screen, cell-based, HepG2, luciferase luminescence, HepG2 viability (AID 624349; in the data active means parasite load remaining mostly below about 12%, no sharp cut-off; inactive means mostly above about 10%;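 further: 100% = mean of DMSO negative control wells on the same plate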); settings: P. berghei liver stage in HepG2, luciferase luminescence, concentration not given here; parasite load remaining: stronger effect = lower value; viability: measured here: HepG2 viability without parasites
[9] = tested on: Hepatitis C virus NS3 helicase; experiment: HCV NS3 helicase inhibitors, primary screen, biochemical, fluorescence polarization, LOPAC1280 library (AID 687035; in the data active means inhibition above about 37%); settings: Purified HCV NS3 helicase, Cy5-dT15 ssDNA binding fluorescence polarization; stronger effect = higher value; concentration not given here
[10] = Cy5 fluorescence quenching or enhancement artefacts, artefact control for HCV NS3 helicase inhibitor project, biochemical, LOPAC1280 (AID 687037; call rule not given here); settings: Cy5-DNA-NS3h complex fluorescence interference counterscreen
[11] = target: Calcium-dependent protein kinase 1 (Plasmodium falciparum (isolate 3D7)) (UniProt P62344); experiment: PfCDPK1 kinase inhibitors, biochemical, TCAMS library (AID 1159585; cut-off not given, nearly all actives have IC50 up to about 0.98 µM;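 further: inhibitors leave more ATP so luminescence rises with inhibition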); settings: recombinant PfCDPK1, Kinase-Glo ATP depletion luminescence
[12] = target: Plasmodium falciparum protein kinase 6 (PK6, PF3D7_1337100) (UniProt Q8IDW1); experiment: PfPK6 kinase inhibitors, biochemical, TCAMS library (AID 1159586; call rule not given here); settings: recombinant PfPK6, Kinase-Glo ATP depletion luminescence
[13] = target: Protein kinase 7 (PK7), Plasmodium falciparum 3D7 (PF3D7_0213400) (UniProt Q7YTF7); experiment: inhibition of Plasmodium PK7 catalytic activity – biochemical, TCAMS antimalarial set, Kinase-Glo luminescence (AID 1159587; call rule not given here); settings: recombinant PfPK7, Kinase-Glo ATP depletion luminescence
[14] = target: Calcium-dependent protein kinase 4 (Plasmodium falciparum (isolate 3D7)) (UniProt Q8IBS5); experiment: PfCDPK4 kinase inhibitors, biochemical, TCAMS library (AID 1159588; cut-off not given, nearly all actives have IC50 up to about 0.91 µM); settings: recombinant PfCDPK4, Kinase-Glo ATP depletion luminescence
[15] = tested on: Aerobactin synthetase IucA (Klebsiella pneumoniae, hypervirulent); experiment: IucA enzyme inhibition, biochemical, LOPAC library, absorbance readout (AID 1346212; call rule not given here;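 further: 100% = no compound wells and 0% = no enzyme wells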); settings: IucA enzyme assay, absorbance (OD) readout; stronger effect = lower value;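 tested at 8 µM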
[16] = sensitizers of A549 cells to miR-34 induction, primary screen, imaging, A549 dox-inducible miR-34, nuclei and caspase counts (AID 1347080;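 active means compounds whose cell count with miR-34 switched on is under 0.7 times the count with it off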); settings: A549 miR-34 inducible, Hoechst nuclei count, 48 h
[17] = phospholipid biosynthesis inhibitors in animal cells, primary screen, cell-based, LOPAC library, screen 4 (AID 1347384; call rule not given here); settings: phospholipid biosynthesis inhibition screen, at 10 µM
[18] = viability rescue of complex I mutant cybrids, primary screen, cell-based, galactose medium, ATP luminescence (AID 1645843;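 active means z-score of at least 1.8 in each of two replicates, scored against plate mean and spread of sample wells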;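 further: positive z means more ATP and so rescue of galactose-driven cybrid death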); settings: complex I mutant cybrid cells, 72 h, stronger effect = higher value
[19] = LFS_MB_P medulloblastoma growth inhibition, cell-based, chromothripsis tumors, cisplatin or BGB combos (AID 1671449); settings: LFS_MB_P medulloblastoma cells;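 further: cells exposed for 96 hours; 0% = vehicle DMSO and 100% = killing by high DMSO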
[20] = HDN33 neuroblastoma growth inhibition, cell-based, chromothripsis tumors, cisplatin or BGB combos (AID 1671450); settings: HDN33 neuroblastoma cells, stronger effect = higher value;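 further: cells exposed to compound for four days; 0% = vehicle DMSO and 100% = cell killing by high DMSO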
[21] = ICB984 medulloblastoma cell growth inhibition, synergistic combos for chromothripsis tumors, cisplatin or BGB combos (AID 1671451; call rule not given here;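 further: cells exposed for 96 hours before readout; 0% = vehicle DMSO and 100% = killing by high DMSO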); settings: ICB984 medulloblastoma cells, drug combinations, stronger effect = higher value
[22] = LFS_MB_1R medulloblastoma cell growth inhibition, synergistic combos for chromothripsis tumors, cisplatin or BGB combos (AID 1671452); settings: LFS_MB_1R medulloblastoma cells, stronger effect = higher value;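 further: cells exposed for 96 hours before readout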
[23] = HTB85 osteosarcoma cell growth inhibition, synergistic combos for chromothripsis tumors, BGB or cisplatin IC20 combos (AID 1671453); settings: HTB85 osteosarcoma cells, drug combinations, stronger effect = higher value;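 further: cells exposed for 96 hours before readout; 0% = vehicle DMSO and 100% = high DMSO killing control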
[24] = CRL2098 osteosarcoma cell growth inhibition, synergistic combos for chromothripsis tumors, BGB or cisplatin IC20 combos (AID 1671454); settings: CRL2098 osteosarcoma cells, drug combinations, stronger effect = higher value;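 further: cells exposed for 96 h before readout; 0% = vehicle DMSO and 100% = killing by high DMSO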
[25] = HD-MB03 medulloblastoma cell growth inhibition, synergistic combos for chromothripsis tumors, BGB or cisplatin IC20 combos (AID 1671455; in the data active means inhibition above about 83%;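 further: 0% = vehicle DMSO and 100% = high DMSO as cytotoxic control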); settings: HD-MB03 medulloblastoma cells, stronger effect = higher value
[26] = UWB1.289 ovarian carcinoma cell growth inhibition, synergistic combos for chromothripsis tumors, BGB or cisplatin combos (AID 1671456); settings: UWB1.289 ovarian carcinoma cells, stronger effect = higher value;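 further: cells exposed to compound for four days; 0% = vehicle DMSO and 100% = killing by high DMSO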
[27] = LFS_MB_2R medulloblastoma cell growth inhibition, synergistic combos for chromothripsis tumors, cisplatin combos (AID 1671457); settings: LFS_MB_2R medulloblastoma cells, stronger effect = higher value;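 further: cells exposed to compound for four days before readout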
[28] = MDA-MB-436 breast carcinoma cell growth inhibition, synergistic combos for chromothripsis tumors, BGB or cisplatin combos (AID 1671458; call rule not given here;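 further: cells exposed for 96 hours; 0% = vehicle DMSO and 100% = killing by high DMSO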); settings: MDA-MB-436 breast carcinoma growth inhibition, drug combinations, stronger effect = higher value
[29] = UWB1.289_BRCA1 ovarian cancer growth, cell-based, BGB or cisplatin combinations (AID 1671459); settings: UWB1.289 BRCA1 ovarian carcinoma, drug combinations, stronger effect = higher value
[30] = human astrocyte viability loss, single and combined drugs, cytotoxicity control for chromothriptic childhood tumor combination screen, cell-based, BGB or cisplatin IC20 combos (AID 1671460); settings: Human astrocytes, drug combinations, stronger effect = higher value;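 further: cells exposed to compounds for 96 hours before viability readout; 0% = vehicle and 100% = killing control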
[31] = growth inhibition of BT084 medulloblastoma cells, cell-based, ICGC_MB145, cisplatin and BGB IC40 combos (AID 1671461); settings: drug combinations, stronger effect = higher value;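 further: cells exposed to drugs for 96 hours; 0% = vehicle DMSO and 100% = high DMSO full killing control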
[32] = growth inhibition of RCMB18 medulloblastoma cells, cell-based, cisplatin and BGB IC40 combos (AID 1671462); settings: stronger effect = higher value;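 further: cells exposed to compound for four days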
[33] = growth inhibition of CRL1545 osteosarcoma cells, cell-based, cisplatin and BGB IC20 combos (AID 1671464); settings: stronger effect = higher value;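 further: cells exposed to compound for 96 hours before readout; 0% = vehicle DMSO and 100% = high DMSO killing control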
[34] = measured here: combination with BGB IC40, at 0.05 µM
[35] = measured here: with BGB IC20 combination, at 0.5 µM
[36] = measured here: with cisplatin IC20 combination, at 0.5 µM
[37] = measured here: combination with cisplatin, at 0.5 µM
[38] = measured here: combination with cisplatin, at 5 µM

Plasmodium falciparum protein kinase 6 (PK6, PF3D7_1337100), sequence (Q8IDW1 1-305): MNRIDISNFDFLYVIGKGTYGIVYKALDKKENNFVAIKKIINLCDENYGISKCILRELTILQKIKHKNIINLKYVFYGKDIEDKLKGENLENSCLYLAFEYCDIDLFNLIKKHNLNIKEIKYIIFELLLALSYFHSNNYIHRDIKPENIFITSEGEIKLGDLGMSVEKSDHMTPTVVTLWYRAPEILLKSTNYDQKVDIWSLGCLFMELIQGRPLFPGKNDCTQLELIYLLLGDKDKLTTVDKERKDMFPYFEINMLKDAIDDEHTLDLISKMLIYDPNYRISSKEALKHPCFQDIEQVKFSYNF
ATP-dependent translocase ABCB1 (Homo sapiens), sequence (P08183 whole entry, looked up): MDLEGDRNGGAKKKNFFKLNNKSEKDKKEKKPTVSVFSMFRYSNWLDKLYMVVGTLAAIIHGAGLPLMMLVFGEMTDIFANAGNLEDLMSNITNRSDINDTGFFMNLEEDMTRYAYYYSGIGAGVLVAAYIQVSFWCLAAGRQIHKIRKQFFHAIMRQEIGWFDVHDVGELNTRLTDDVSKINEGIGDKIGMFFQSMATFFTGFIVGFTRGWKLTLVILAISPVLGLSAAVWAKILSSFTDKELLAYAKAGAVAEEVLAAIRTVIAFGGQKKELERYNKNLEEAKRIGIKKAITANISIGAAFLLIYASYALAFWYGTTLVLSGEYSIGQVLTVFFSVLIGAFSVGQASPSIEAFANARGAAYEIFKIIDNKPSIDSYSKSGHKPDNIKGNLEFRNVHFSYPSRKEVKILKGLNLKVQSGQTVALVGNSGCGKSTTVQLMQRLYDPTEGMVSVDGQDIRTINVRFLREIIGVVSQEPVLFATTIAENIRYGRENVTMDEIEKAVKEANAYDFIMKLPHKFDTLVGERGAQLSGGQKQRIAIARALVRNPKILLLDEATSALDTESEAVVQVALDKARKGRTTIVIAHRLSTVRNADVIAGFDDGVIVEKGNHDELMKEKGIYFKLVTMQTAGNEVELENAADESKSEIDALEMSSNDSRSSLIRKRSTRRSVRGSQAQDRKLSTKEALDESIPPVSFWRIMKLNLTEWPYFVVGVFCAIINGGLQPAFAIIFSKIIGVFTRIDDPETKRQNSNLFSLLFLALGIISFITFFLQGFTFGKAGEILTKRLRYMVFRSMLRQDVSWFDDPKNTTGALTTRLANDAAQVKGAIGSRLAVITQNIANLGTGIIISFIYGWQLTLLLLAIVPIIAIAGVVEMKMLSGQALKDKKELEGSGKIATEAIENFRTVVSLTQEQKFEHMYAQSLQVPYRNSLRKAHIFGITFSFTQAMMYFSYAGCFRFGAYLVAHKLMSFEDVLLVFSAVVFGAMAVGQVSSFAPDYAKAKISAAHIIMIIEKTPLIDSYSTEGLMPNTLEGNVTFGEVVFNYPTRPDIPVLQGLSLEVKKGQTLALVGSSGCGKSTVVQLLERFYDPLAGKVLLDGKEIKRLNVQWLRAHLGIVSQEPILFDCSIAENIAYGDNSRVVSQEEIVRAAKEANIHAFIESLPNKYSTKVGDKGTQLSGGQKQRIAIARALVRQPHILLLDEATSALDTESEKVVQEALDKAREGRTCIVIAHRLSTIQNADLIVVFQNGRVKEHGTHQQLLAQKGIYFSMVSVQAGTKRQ
Calcium-dependent protein kinase 1 (Plasmodium falciparum (isolate 3D7)), sequence (P62344 whole entry, looked up): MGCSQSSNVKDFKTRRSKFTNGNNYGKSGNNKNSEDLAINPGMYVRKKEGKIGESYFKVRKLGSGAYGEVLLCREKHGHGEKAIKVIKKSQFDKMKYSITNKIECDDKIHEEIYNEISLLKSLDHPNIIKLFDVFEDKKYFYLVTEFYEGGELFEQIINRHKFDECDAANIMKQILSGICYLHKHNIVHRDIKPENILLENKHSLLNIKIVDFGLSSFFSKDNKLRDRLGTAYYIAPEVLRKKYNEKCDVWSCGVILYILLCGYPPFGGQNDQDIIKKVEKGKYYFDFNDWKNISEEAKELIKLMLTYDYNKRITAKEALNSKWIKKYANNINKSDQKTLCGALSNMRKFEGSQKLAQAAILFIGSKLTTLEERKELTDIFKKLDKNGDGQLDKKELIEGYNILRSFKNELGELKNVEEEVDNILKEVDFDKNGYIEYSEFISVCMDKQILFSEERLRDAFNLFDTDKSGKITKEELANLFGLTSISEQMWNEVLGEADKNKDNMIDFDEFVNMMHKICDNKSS
L-lactate dehydrogenase (Plasmodium falciparum (isolate CDC / Honduras)), sequence (Q27743 whole entry, looked up): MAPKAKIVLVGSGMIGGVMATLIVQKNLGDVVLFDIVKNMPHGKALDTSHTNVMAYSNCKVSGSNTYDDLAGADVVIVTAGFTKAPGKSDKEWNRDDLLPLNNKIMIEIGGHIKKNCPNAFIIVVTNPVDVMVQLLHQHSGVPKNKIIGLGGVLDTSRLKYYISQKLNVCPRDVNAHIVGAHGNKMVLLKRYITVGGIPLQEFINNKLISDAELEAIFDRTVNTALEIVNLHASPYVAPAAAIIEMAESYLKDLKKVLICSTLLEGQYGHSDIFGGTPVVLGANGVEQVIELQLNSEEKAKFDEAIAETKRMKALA
Protein kinase 7 (PK7), Plasmodium falciparum 3D7 (PF3D7_0213400), sequence (Q7YTF7 1-343): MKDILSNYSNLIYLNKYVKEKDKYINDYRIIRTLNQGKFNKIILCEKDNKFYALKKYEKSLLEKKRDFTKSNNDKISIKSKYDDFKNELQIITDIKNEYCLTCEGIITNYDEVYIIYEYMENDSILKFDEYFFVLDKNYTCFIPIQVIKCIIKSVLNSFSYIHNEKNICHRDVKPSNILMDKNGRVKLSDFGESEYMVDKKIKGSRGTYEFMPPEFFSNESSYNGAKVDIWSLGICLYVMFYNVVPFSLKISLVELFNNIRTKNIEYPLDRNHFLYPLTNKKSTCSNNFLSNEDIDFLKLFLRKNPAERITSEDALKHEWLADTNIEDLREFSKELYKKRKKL
Calcium-dependent protein kinase 4 (Plasmodium falciparum (isolate 3D7)), sequence (Q8IBS5 whole entry, looked up): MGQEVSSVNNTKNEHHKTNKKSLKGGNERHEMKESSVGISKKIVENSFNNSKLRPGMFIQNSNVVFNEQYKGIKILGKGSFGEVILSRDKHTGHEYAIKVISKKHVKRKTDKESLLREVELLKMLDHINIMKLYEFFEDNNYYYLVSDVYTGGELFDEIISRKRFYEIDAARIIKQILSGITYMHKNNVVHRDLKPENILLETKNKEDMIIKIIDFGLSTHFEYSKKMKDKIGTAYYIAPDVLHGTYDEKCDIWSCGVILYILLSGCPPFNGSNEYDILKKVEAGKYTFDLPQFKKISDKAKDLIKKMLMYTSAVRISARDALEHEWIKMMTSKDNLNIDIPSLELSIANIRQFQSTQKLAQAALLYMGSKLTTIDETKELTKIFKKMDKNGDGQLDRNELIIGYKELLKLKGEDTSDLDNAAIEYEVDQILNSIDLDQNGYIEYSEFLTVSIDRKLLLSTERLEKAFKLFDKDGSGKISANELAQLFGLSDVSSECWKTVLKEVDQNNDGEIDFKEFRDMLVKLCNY

Cc1c2ccncc2c(C)c2c1[nH]c1ccccc12
fluorescence slope change [1]: 77.1% (active)
growth inhibition [2]: 97% (active)
inhibition [3]: 38% (inactive)
inhibition [4]: 2% (inactive)
growth inhibition [5]: 95% (active)
period change [6]: 0.09 h (inactive)
survival [7]: 10.4 (inactive)
parasite load remaining [8]: 62% (inactive) and 52.8% (inactive)
viability [8]: 85.3% and 75.8%
inhibition [9]: -3% (inactive)
fluorescence ratio (interference) [10]: 1 (inactive)
outcome [11]: inactive
outcome [12]: inactive
outcome [13]: inactive
outcome [14]: inactive
remaining activity [15]: 81.7% (inactive)
fold change ([16]; stronger effect = lower value): 1.32 (inactive) and 0.785 (inactive)
fold change ([16]; measured here: relative caspase fold change +Dox/-Dox): 1.54 and 1.45
cell count ([16]; measured here: total cells with miR-34 induction, stronger effect = lower value): 324 and 1410
cell count ([16]; measured here: total cells without miR-34 induction): 246 and 1800
outcome [17]: inactive
z-score [18]: -0.975 (inactive)
inhibition ([19]; at 0.5 µM, stronger effect = higher value): -2.79% (inactive)
inhibition ([19]; measured here: combination with BGB IC20, at 0.005 µM): -42.2%
inhibition ([19]; measured here: combination with BGB IC40, at 0.005 µM): 16.3%
inhibition [19, 34]: -3.69%
inhibition ([19]; measured here: combination with cisplatin, at 0.5 µM, stronger effect = higher value): -10.1%
inhibition ([19]; measured here: combination with cisplatin, at 5 µM, stronger effect = higher value): 97%
inhibition ([20]; BGB combo, at 5 µM): 71.9%
inhibition ([20]; at 0.5 µM): 19.9% (inactive)
inhibition ([20]; cisplatin combo, at 5 µM): 81.9%
inhibition [20, 35]: 6.43%
inhibition [20, 36]: 19.1%
inhibition ([20]; single agent, at 5 µM): 86.5%
inhibition ([21]; BGB IC20 combo, at 0.005 µM): 64.1%
inhibition ([21]; BGB IC40 combo, at 0.005 µM): 71.1%
inhibition ([21]; BGB IC40 combo, at 0.05 µM): 99.2%
inhibition ([21]; at 0.5 µM): -7.09% (inactive)
inhibition ([21]; cisplatin combo, at 0.05 µM): 99.7%
inhibition ([21]; cisplatin combo, at 0.5 µM): -15.1%
inhibition ([21]; cisplatin combo, at 5 µM): 2.54%
inhibition ([21]; measured here: 5 uM single agent, at 5 µM): -6.79%
inhibition ([22]; at 0.5 µM): 52.5% (inactive)
inhibition [22, 34]: -15.3%
inhibition [22, 37]: 90.8%
inhibition [22, 38]: 99.2%
inhibition ([23]; at 0.5 µM): -6.03% (inactive)
inhibition ([23]; measured here: with BGB IC20, at 0.5 µM): -6.83%
inhibition ([23]; measured here: with BGB IC20, at 5 µM): 36.4%
inhibition ([23]; measured here: with cisplatin IC20, at 0.5 µM): -14.1%
inhibition ([23]; measured here: with cisplatin IC20, at 5 µM): 40.2%
inhibition ([23]; single agent, at 5 µM): 51.7%
inhibition ([24]; at 0.5 µM): -3.13% (inactive)
inhibition ([24]; measured here: combination with BGB at IC20, at 0.5 µM): -26.6%
inhibition ([24]; measured here: combination with cisplatin at IC20, at 0.5 µM): 16.5%
inhibition ([25]; at 0.5 µM): 21.3% (inactive)
inhibition ([25]; measured here: combo with BGB at IC20, at 0.5 µM): 32.4%
inhibition ([25]; measured here: combo with cisplatin at IC20, at 0.5 µM): 9.33%
inhibition ([26]; at 0.5 µM): 18% (inactive)
inhibition ([26]; measured here: inhibition with BGB combination, at 0.05 µM): -8.89%
inhibition ([26]; measured here: inhibition with cisplatin combination, at 0.05 µM): -1.5%
inhibition ([27]; at 0.5 µM): -5.42% (inactive)
inhibition [27, 37]: 15.1%
inhibition [27, 38]: 95.3%
inhibition ([28]; at 0.5 µM): -9.97% (inactive)
inhibition ([28]; measured here: BGB combination, at 0.5 µM): -20.5%
inhibition ([28]; measured here: BGB combination, at 5 µM): 24.1%
inhibition ([28]; measured here: cisplatin combination, at 0.5 µM): -26.7%
inhibition ([28]; measured here: cisplatin combination, at 5 µM): 24.1%
inhibition ([29]; BGB combination, concentration series, at 5 µM): 104%
inhibition ([29]; at 0.5 µM): 21.4% (inactive)
inhibition ([29]; cisplatin combination, concentration series, at 5 µM): 113%
inhibition ([30]; at 0.5 µM): 13.8% (inactive)
inhibition ([30]; measured here: combo with BGB IC20, at 0.5 µM): 4.66%
inhibition ([30]; measured here: combo with cisplatin IC20, at 0.5 µM): -5.08%
inhibition ([31]; at 0.5 µM): 48.9% (inactive)
inhibition ([31]; cisplatin combination, at 0.5 µM): 60.2%
inhibition ([31]; cisplatin combination, at 5 µM): 49.9%
inhibition ([31]; measured here: BGB IC40 combination 0.05 uM, at 0.05 µM): 16.8%
inhibition ([31]; single agent, at 5 µM): 44.6%
inhibition ([32]; at 0.5 µM): 14.6% (inactive)
inhibition ([32]; cisplatin combo, at 5 µM): 91.5%
inhibition ([32]; measured here: BGB IC40 combination, at 0.05 µM): 1.25%
inhibition [32, 37]: -51.3%
inhibition ([32]; single agent, at 5 µM): 70.8%
inhibition ([33]; at 0.5 µM): -40.6% (inactive)
inhibition [33, 35]: -33.3%
inhibition [33, 36]: -46.6%
inhibition ([33]; single agent, at 0.05 µM): -12.4%
inhibition ([33]; single agent, at 5 µM): 68.6%
